Legend:
Settings in all cases: concentration: 1 μM, replicates: in singlicate; n = 1
FLT1 = system: FLT1
FLT3-autoinhibited = system: FLT3-autoinhibited
FLT3 = system: FLT3
FLT4 = system: FLT4
FRK = system: FRK
FYN = system: FYN
GAK = system: GAK
GCN2(Kin.Dom.2,S808G) = system: T1, GCN2(Kin.Dom.2,S808G)
T1 construct: gene EIF2AK4

GRK1 = system: GRK1
GRK2 = system: T2, GRK2
T2 construct: gene ADRBK1
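Also: KINOMEscan kinase panel screen.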

Compound | %Inh (FLT1) | %Inh (FLT3-autoinhibited) | %Inh (FLT3) | %Inh (FLT4) | %Inh (FRK) | %Inh (FYN) | %Inh (GAK) | %Inh (GCN2(Kin.Dom.2,S808G)) | %Inh (GRK1) | %Inh (GRK2)
CC(C)c1cc(-c2ccc3c(N)n[nH]c3c2)nc(N)n1 [GSK2250882] | 4% | 0% | 0% | 0% | 0% | 22% | 13% | 0% | 0% | 0%
Cc1ccc(NC(=O)c2ccc(Cl)cc2)cc1-c1ccc(C(=O)Nc2ccncc2)cc1 [GSK1398467] | 37% | 0% | 0% | 2% | 30% | 0% | 1% | 0% | 0% | 0%
COc1ccc(Nc2nccc(NCCNC(=O)Nc3cc(C)ccc3C)n2)cc1 [GSK1379899] | 29% | 2% | 0% | 8% | 0% | 0% | 0% | 4% | 0% | 0%
COc1ccc(Nc2nccc(N3CCC(NC(=O)C(C)c4ccc(Cl)cc4)CC3)n2)cc1 (stereo not shown) [GSK1379812] | 26% | 0% | 0% | 2% | 0% | 12% | 1% | 0% | 0% | 0%
CS(=O)(=O)Cc1ccc(Nc2nccc(-c3c(-c4cccc(NC(=O)C5CCCCC5)c4)nn4ncccc34)n2)cc1 [GSK350559] | 63% | 25% | 88% | 52% | 4% | 1% | 14% | 0% | 0% | 44%
CC(C)c1ccc(O)cc1Nc1ccnc2ccc(C(F)(F)F)cc12 [GW482059] | 21% | 9% | 1% | 10% | 9% | 20% | 0% | 0% | 0% | 14%
Cc1cnc(N)c(/C=C/c2cncc(C(=O)NCCc3ccc(Cl)cc3Cl)c2)c1.Cl [GSK190937] | 0% | 0% | 2% | 7% | 6% | 20% | 29% | 3% | 0% | 0%
CNc1cc(-c2ccc3c(N)n[nH]c3c2)nc(N)n1 [GSK2224810] | 15% | 16% | 0% | 2% | 7% | 20% | 9% | 0% | 6% | 0%
COc1cc2ncnc(Nc3cccc(Br)c3)c2cc1OC.Cl [GI230329] | 21% | 0% | 0% | 0% | 15% | 16% | 87% | 0% | 0% | 36%
Cn1cncc1-c1cc2c(Nc3ccc(OCc4ccccc4)cc3)ncnc2cn1 [GW281179] | 19% | 0% | 0% | 0% | 6% | 28% | 0% | 1% | 0% | 9%
FC(F)(F)c1ccccc1-c1cc(-c2c[nH]nc2-c2ccccn2)ccn1 [GW679396] | 18% | 0% | 0% | 0% | 17% | 0% | 27% | 0% | 0% | 0%
CNC(=O)c1ccc(C)c(-n2c(C)cc(OCc3ccc(F)cc3F)c(Br)c2=O)c1 | 2% | 0% | 0% | 0% | 0% | 0% | 0% | 0% | 0% | 4%
CS(=O)(=O)CCNCc1nc(-c2ccc3ncnc(Nc4ccc(OCc5ccccc5)c(Cl)c4)c3c2)cs1.Cl [GW582764] | 5% | 0% | 0% | 0% | 2% | 0% | 0% | 0% | 0% | 0%
CCn1c(-c2ccccc2)nc2cnccc21 [SB-733416] | 53% | 0% | 0% | 27% | 27% | 14% | 0% | 0% | 6% | 0%
CC[C@@H]1CO[C@H](C(=O)Nc2ccccc2)CN1c1cc(-c2ccc3c(N)n[nH]c3c2)nc(NC)n1 [GSK2376236] | 28% | 0% | 0% | 20% | 0% | 39% | 26% | 0% | 0% | 0%
COc1ccc2cc(-c3nc(-c4ccccc4C(C)C)[nH]c3-c3ccncc3)ccc2c1 [SB-660566] | 19% | 4% | 0% | 22% | 8% | 12% | 40% | 4% | 0% | 0%
COC(=O)C(NC(=O)NC1CCN(c2ccnc(Nc3ccc(F)cc3)n2)C1)c1ccccc1 (stereo not shown) [GSK1379712] | 14% | 8% | 0% | 0% | 0% | 31% | 0% | 2% | 0% | 4%

Compound | %Inh (FLT1) | %Inh (FLT3-autoinhibited) | %Inh (FLT3) | %Inh (FLT4) | %Inh (FRK) | %Inh (FYN) | %Inh (GAK) | %Inh (GCN2(Kin.Dom.2,S808G)) | %Inh (GRK1) | %Inh (GRK2)
Cc1ccc(-c2nc(Nc3ccncc3)c3ccccc3n2)s1 [GSK189015] | 39% | 17% | 23% | 10% | 7% | 0% | 53% | 13% | 9% | 1%
COc1ccc(CSc2nnc(-c3ccc4ncsc4c3)o2)cc1C(F)(F)F | 0% | 0% | 0% | 10% | 0% | 0% | 0% | 0% | 0% | 0%
O=C(Nc1n[nH]c2cc(-c3ccsc3)ccc12)C1CC1 [SB-732932] | 14% | 29% | 75% | 0% | 0% | 4% | 28% | 0% | 0% | 0%
Cl.Cl.Cl.N#Cc1ccc(CCNc2nccc(-c3cccc(CN4CCNCC4)c3)n2)cc1 [GSK2137462] | 17% | 0% | 38% | 2% | 4% | 38% | 26% | 11% | 0% | 0%
COc1ccc(Nc2nccc(N3CCC(NC(=O)c4cc5ccccc5s4)C3)n2)cc1 (stereo not shown) [GSK1379738] | 14% | 0% | 0% | 3% | 0% | 41% | 0% | 0% | 0% | 0%
Cc1c(Cn2c3ccccc3n3c(=O)cc(N4CCOCC4)nc23)cccc1C(F)(F)F [GSK2306394] | 27% | 17% | 11% | 18% | 0% | 20% | 18% | 5% | 0% | 0%
CC(=O)c1cccc(NC(=O)NC2CCN(c3ccnc(Nc4ccc(F)cc4)n3)C2)c1 (stereo not shown) [GSK1379710] | 27% | 11% | 0% | 12% | 0% | 27% | 5% | 0% | 0% | 10%
COc1ccc(CSc2nnc(-c3ccc4c(c3)CCO4)o2)cc1 | 0% | 0% | 0% | 0% | 0% | 0% | 0% | 33% | 0% | 0%
Cc1ccc(NC(=O)Nc2ccccc2)cc1-c1ccc(C(=O)Nc2ccncc2)cc1 [GSK1398471] | 32% | 0% | 36% | 21% | 61% | 33% | 4% | 50% | 2% | 0%
COc1ccc(Nc2nccc(-c3ccc(NC(=O)c4cc5cc(F)ccc5[nH]4)cc3)n2)cc1 [GSK1229496] | 4% | 0% | 0% | 9% | 0% | 0% | 0% | 0% | 3% | 9%
Cc1ccccc1-c1cc(-c2c[nH]nc2-c2ccccn2)ccn1 [GW680061] | 6% | 0% | 0% | 11% | 13% | 18% | 11% | 25% | 7% | 0%
COc1nccc(-c2c(-c3ccc(F)cc3)ncn2CCCN2CCOCC2)n1 [SB-282852] | 10% | 4% | 0% | 0% | 0% | 0% | 0% | 1% | 29% | 2%
CS(=O)(=O)CCNCc1nc(-c2ccc3ncnc(Nc4ccc5c(cnn5Cc5ccccc5)c4)c3c2)cs1.Cl.Cl [GW569716] | 20% | 0% | 0% | 0% | 9% | 0% | 0% | 1% | 0% | 0%
Cc1ccc(NC(=O)Nc2ccc(Cl)cc2)cc1-c1ccc(C(=O)Nc2ccncc2)cc1 [GSK1398472] | 27% | 3% | 22% | 0% | 31% | 0% | 0% | 17% | 0% | 0%
Cc1ccc(NC(=O)Nc2ccccc2F)cc1-c1ccc(C(=O)Nc2ccncc2)cc1 [GSK1398477] | 45% | 0% | 13% | 34% | 72% | 40% | 24% | 28% | 0% | 0%
c1ccc(-c2ccnc3[nH]ccc23)cc1 [SB-693578] | 1% | 8% | 0% | 8% | 0% | 0% | 90% | 0% | 6% | 0%
COc1cccc(NC(=O)Nc2ccc(C)c(-c3ccc(C(=O)Nc4ccncc4)cc3)c2)c1 [GSK1398474] | 37% | 0% | 25% | 41% | 10% | 25% | 0% | 0% | 28% | 0%
